Bioassay records as filed in PubChem.
HepG2 viability: qHTS for Inhibitors of TGF-b: Cytotox Counterscreen | HepG2 CAGA-GFP viability, ATP luminescence, 18 h | Potency, µM (titrated, usually from 46.1 µM), without a hit: at the top dose activity change, negative = cytotoxicity, usual class: cytotoxic | 410,000 tested, 0.76% active | AID 588856, 2011; further: potency means the concentration at half of the fitted maximal effect
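HepG2 CAGA-GFP cells (1000/well, DMEM with 1% FBS) received compound, then TGF-beta at 500 pg/mL final, and were incubated 18 hours at 37 degrees C. Viability was read by CellTiter-Glo luminescence. Media-only wells were set as complete cell-killing and DMSO as no toxicity.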
DT40 TDP1 CPT: qHTS for Inhibitors of human tyrosyl-DNA phosphodiesterase 1 (TDP1): qHTS in cells in presence of CPT. chicken DT40 Tdp1-/-;hTDP1 cells + 20 nM CPT, ATP luminescence, 48 h. Potency, µM (series often up to 46.2 µM), inactives show at the highest dose activity change, negative = growth inhibition, most hits filed as inhibitors. 420,000 tested, 12% active. AID 686979, 2013; further: potency means the concentration at half of the fitted maximal effect; on the % scale 0 is the no-effect control and ±100 the full control effect; nearly all actives have a fitted effect of over 55% in size
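Chicken DT40 Tdp1-/- cells stably complemented with human TDP1 were seeded at 400 cells/well in medium containing 20 nM camptothecin, exposed to pin-transferred compounds, and grown at 37 °C for at least 48 hr. Viability was read as ATP luminescence.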
TGFb inhibitor: qHTS for Inhibitors of TGF-b | HepG2 CAGA-GFP TGF-b/SMAD3 reporter, GFP fluorescence, 18 h; TGF-beta stimulated, 500 pg/mL final | Potency, µM (doses to about 46.1 µM), inactives show at the top dose activity, negative = inhibition, actives largely listed as inhibitors | 410,000 tested, 1.2% active; further: potency means the concentration at half of the fitted maximal effect; on the % scale 0 is the no-effect control and ±100 the full control effect; nearly all actives have a fitted effect of over 65% in size
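First, reporter cells (HEPG2 CAGA-GFP) rested 2 h at 37 degrees C. Next, compounds were pinned in and TGF-beta added to 500 pg/mL final. After 18 h, GFP was imaged per cell and summed per well.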
TDP1 inh: qHTS Assay for Inhibitors of Tyrosyl-DNA Phosphodiesterase (TDP1); Tyrosyl-DNA phosphodiesterase 1 (Homo sapiens), Q9NUW8; recombinant TDP1, AlphaScreen DNA substrate cleavage; Potency, µM (highest dose often 130 µM), inactives show at the top dose activity change, negative = inhibition, actives largely listed as inhibitors; 350,000 tested, 0.28% active; further: potency means the concentration at half of the fitted maximal effect; on the % scale 0 is the no-effect control and ±100 the full control effect; nearly all actives have a fitted effect of over 40% in size
Target sequence (Q9NUW8 whole entry, looked up): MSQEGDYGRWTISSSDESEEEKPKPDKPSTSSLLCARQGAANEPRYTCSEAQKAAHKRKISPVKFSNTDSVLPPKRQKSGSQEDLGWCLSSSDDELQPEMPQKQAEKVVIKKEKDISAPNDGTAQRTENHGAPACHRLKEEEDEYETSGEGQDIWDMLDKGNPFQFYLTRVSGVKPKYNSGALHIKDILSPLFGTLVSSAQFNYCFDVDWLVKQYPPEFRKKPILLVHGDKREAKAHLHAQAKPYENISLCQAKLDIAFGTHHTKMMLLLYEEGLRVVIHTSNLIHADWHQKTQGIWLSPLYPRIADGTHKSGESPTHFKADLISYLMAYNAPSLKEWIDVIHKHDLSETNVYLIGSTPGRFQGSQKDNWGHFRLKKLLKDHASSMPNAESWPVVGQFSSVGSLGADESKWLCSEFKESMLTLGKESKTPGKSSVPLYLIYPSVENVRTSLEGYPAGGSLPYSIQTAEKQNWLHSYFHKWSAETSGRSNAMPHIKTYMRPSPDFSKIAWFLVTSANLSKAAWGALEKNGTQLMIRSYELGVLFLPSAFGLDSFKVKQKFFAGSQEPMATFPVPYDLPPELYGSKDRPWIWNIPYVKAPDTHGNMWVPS
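Signal: AlphaScreen proximity between streptavidin donor and anti-FITC acceptor beads on intact substrate. Reaction: Tdp1 1 nM, substrate 15 nM final, 5 min RT after 15 min compound preincubation.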
DT40 TDP1 no CPT: qHTS for Inhibitors of human tyrosyl-DNA phosphodiesterase 1 (TDP1): qHTS in cells in absence of CPT | Potency, µM (series often up to 46.2 µM), inactives show top-dose activity change, negative = growth inhibition, actives largely listed as inhibitors | AID 686978, 2013 | 420,000 tested, 15% active | DT40 Tdp1-/- hTDP1 cells, no CPT, ATP luminescence, 48 h; further: potency means the concentration at half of the fitted maximal effect; on the % scale 0 is the no-effect control and ±100 the full control effect; nearly all actives have a fitted effect of over 55% in size
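Readout: luminescence from CellTiter-Glo after 30 min in the dark at RT. Cells: DT40 Tdp1-/- with stable hTDP1, 400/well. Exposure: compounds alone, ≥48 hr, 37 °C.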
IL-1B inflam inh: qHTS for Inhibitors of Inflammasome Signaling: IL-1-beta AlphaLISA Primary Screen; THP-1 LPS/ATP IL-1B secretion, AlphaLISA, 16 h; active compounds read low; activity change, % at 57.5 µM; 360,000 tested, 4.7% active; AID 743279, 2014; in the data active means activity change below about -50%; inconclusive means mostly about -30% to -49%; further: on the % scale 0 is the no-effect control and ±100 the full control effect
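THP-1 cells pretreated 1 hr with compounds (up to 57.5 uM final), then stimulated with LPS (250 ng/mL final) plus ATP (1.25 mM final); secreted IL-1B measured by AlphaLISA after 16 hr, decreased signal indicating inhibition.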
Active calls of the source: *; i = inactive; ? = inconclusive; nt = no result given. A selection: hits, their analogues and other compounds. The true share with any hit is near 18%. Unless noted, the call rests on the fitted dose curve; in most records, active means well fitted curve in the direction sought with a large enough effect; inconclusive means small, poorly fitted or top-dose-only effect, or another doubt; inactive means no such curve, though single readings can be large; an effect the other way counts as inactive or inconclusive.

SMILES | HepG2 viability | DT40 TDP1 CPT | TGFb inhibitor | TDP1 inh | DT40 TDP1 no CPT | IL-1B inflam inh
CCOC(=O)Cn1c(=O)n(Cc2ccco2)c(=O)c2ccc(C(=O)NCCc3ccccc3)cc21 | -12% | 18µM* | -7% | 7% | 23µM* | 1
CC(=O)Nc1ccc(NC(=O)c2sc3nc4n(c(=O)c3c2C)CCCCC4)cc1 | 0% | 12µM* | 22% | 2% | 10µM* | -8
COCCNC(=O)C1(C)CCCN(C(=O)c2ccc(C#N)cc2)C1 (configuration not stated) | 1% | -16% | 22% | nt | 1% | 22
Cc1ccc(C2CCN(C(=O)Nc3ccc(Cl)cc3)C2)cc1 (configuration not stated) | 2% | ? | ? | 1% | ? | nt
CN(C)c1ccc(/C=C2\C(=O)/C(=C/c3ccc(N(C)C)cc3)c3ccccc32)cc1 | -17% | ? | 0% | nt | 7.1µM* | nt
Cc1noc(C)c1-c1nc(Nc2ccc(F)cc2)c2ccccc2n1 | nt | -16% | nt | nt | 2% | nt
CN(C)S(=O)(=O)N1CCC(Oc2ccc(C(=O)N3C[C@@H]4CCC[C@H]3C4)cc2)CC1 | -48% | 16µM* | -14% | nt | ? | 13
CCCCCCCCC(=O)N/N=C/c1cccc(Br)c1 | -43% | 1% | -7% | 0% | 2% | -60*
C/C(=C\CNc1ncnc2c1ncn2[C@@H]1O[C@H](CO)[C@@H](O)[C@H]1O)CO | nt | nt | nt | 13% | nt | nt
Oc1ccc(/C=C/c2ccnc3ccccc23)cc1 | -28% | 18µM* | -15% | 5% | 12µM* | -62*
CCCn1c(-c2ccc(F)cc2)nc2c(N3CCN(C)CC3)nc(C)nc21 | nt | nt | nt | 13% | nt | nt
COc1ccc(NC(=O)C2Cc3c(-c4cccc(F)c4)ccnc3O2)cc1OC (configuration not stated) | -27% | 7.3µM* | ? | nt | 4.6µM* | -15
O=C(Nc1nc(-c2cccs2)cs1)c1cccc(S(=O)(=O)N2CCCCC2)c1 | -22% | ? | -20% | 6% | 26µM* | 0
CCOc1ccc(-c2n[nH]c(=S)c3ccccc23)cc1 | 4% | 23µM* | -5% | nt | ? | 35
C=C(CC[C@@H](O)C(C)(C)O)[C@H]1CC[C@]2(C)[C@@H]1CCC1[C@@]3(C)CCC(=O)C(C)(C)C3CC[C@]12C (some centres not stated) | -17% | ? | 3% | 0% | ? | 36
CC(C)(C)C(C(=O)NCc1ccccc1)N1CCN(CCN2CCOCC2)CC1 (configuration not stated) | nt | -13% | nt | nt | -1% | -20
CCOc1ccc(NC(=O)CN(C)C(=O)c2cc(C)nc3ccccc23)cc1OCC | 0% | -20% | 9% | 0% | ? | 17
COc1cc2c(NC3CCN(C(C)C)CC3)nc(N3CCCN(C)CC3)nc2cc1OCCOCCN(C)C | -32% | 7.1µM* | 14µM* | nt | 14µM* | nt
COc1cccc(/C=C2\C(=O)N(c3cccc(C)c3)C(=O)c3ccccc32)c1 | 0% | 26µM* | 14% | -3% | ? | ?
CCC1(C)Cc2c(sc3nnn(CC(=O)Nc4ccccc4)c(=O)c23)CO1 (configuration not stated) | -41% | -16% | 3% | 6% | -15% | 4
COc1ccccc1CNc1cc(-c2ccoc2)ncn1 | nt | 4% | nt | nt | -19% | nt
COc1ccc(NC(=O)C2Cc3c(-c4ccco4)ccnc3O2)cc1OC (configuration not stated) | 0% | 23µM* | 23% | nt | ? | -2
